Inconclusive results are not listed. Values without a mark were called inactive. The source made the active and inactive calls. The call rests on the fitted dose curve; in most records, active means well fitted inhibition curve with a large enough effect; inconclusive means small, poorly fitted or top-dose-only effect; inactive means no such curve, though single readings can be large or run the other way.
test system: zebrafish Abcb4 (ABCB1 homolog); assay: qHTS for characterization and localization of zebrafish homologs of the human ABCB1 multidrug transporter: ABCB4 transfected cells; conditions: CellTiter-Glo viability luminescence, 72 h; series mostly up to 46.1 µM; activity change, negative = inhibition: at the top concentration
Procedure, shortened: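 About 90 known P-gp substrates were titrated onto four cell lines: vector control, MDR-19 (human P-gp) and zebrafish Abcb4 or Abcb5 transfectants. After 72 h, ATP luminescence (CellTiter-Glo) gave curves; cytotoxic required AC50 < 10 uM, >50% response and inhibitory curve class.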

| SMILES | Potency | activity change, negative = inhibition [%] |
| --- | --- | --- |
| CN(C)c1ccc(C(=C2C=CC(=[N+](C)C)C=C2)c2ccc(N(C)C)cc2)cc1 | 13.2 µM (active) |  |
| Cc1ccc(C(=O)N(CCCN)C(c2nc3cc(Cl)ccc3c(=O)n2Cc2ccccc2)C(C)C)cc1 (stereo not drawn) | 20.9 µM (active) |  |
| COc1cc2c(NC3CCN(C(C)C)CC3)nc(N3CCCN(C)CC3)nc2cc1OCCOCCN(C)C |  | -9.4 |

Source: PubChem BioAssay AID1508635 (National Center for Advancing Translational Sciences (NCATS), 2021)
